aSyn UTR act: Activators via SNCA 5'UTR binding, MLPCN; alpha-synuclein 5'UTR reporter, activators screen; activity score, % (tested at 7.5 µM), hits read low; hit rate 7.1% among 300,000; AID 1814, 2009; in the data active means activity score below about -60%
* = called active by the depositor. These entries were drawn from the full list.

SMILES	aSyn UTR act
c1ccc(-c2noc(C3CCCCC3)n2)nc1	-82*
CCc1ccc(NC(=O)c2cnn3ccccc23)cc1	78
CCc1ccc(-c2ccc(SCc3ccccn3)nn2)cc1	-143*
CC1=NN(c2ccccc2)C(=O)/C1=C\c1cc(C)n(-c2ccccc2)c1C	-82*
O=C1C2CC=C(Cl)CC2C(=O)N1CCc1ccccc1 (configuration not stated)	-69*
O=C(c1cc(COc2ccc(F)cc2Cl)on1)N1CC2C[C@@H]3CC1C[C@H](C2)C3	-190*
CCCn1cc(NC(=O)c2cc(-c3ccccc3)on2)cn1	-134*
O=C(NCc1cccs1)c1ccc(N2CCCC2=O)cc1	-106*
C=CCNC(=S)NC(=O)c1ccc(C)c(Br)c1	-106*
O=C(COc1ccc(Br)cc1Cl)NC(=O)Nc1ccc2c(c1)OCCO2	-72*
CCCc1c(C(=O)N/N=C/C(C)=C/c2ccccc2)nnn1-c1nonc1N	-67*
CCOc1ccc(NC(=O)c2ccccc2CO)cc1	-86*
Cc1cc(C(=O)N/N=C/c2ccc([N+](=O)[O-])s2)n[nH]1	79
COc1cc(NC(=O)c2ccc3c(c2)OCO3)c2ncccc2c1	-66*
COc1ccccc1N1CCN(C(=O)c2ccc3[nH]c(C)c(C)c3c2)CC1	72
Cc1cc2c(cc1C)C(c1cc(Br)ccc1F)CC(=O)N2 (configuration not stated)	65
CCc1cc2c(=O)c(-c3nc(C)cs3)coc2cc1O	-145*
O=C(Nc1nnc(S(=O)(=O)N2CCCCCC2)s1)c1ccccc1	-65*
O=c1cc(-c2ccccc2)[nH]c2ccc(F)cc12	87
COc1c(C)cccc1C(=O)Nc1ccc(N2CCOCC2)c(Cl)c1	-173*
Clc1ccc2oc(-c3ccccn3)nc2c1	-147*
CCCOc1ccc(NC(=O)C2CC(=O)N/C(=N/N=C(C)/C=C/c3ccc(N(C)C)cc3)S2)cc1 (configuration not stated)	-79*
O=C(Nc1ccccc1)c1ccc(Br)o1	-73*
CCCCN1CCc2c([nH]c3ccccc23)C1=O	-128*
Cc1ccc2cc(/C=N/Nc3nc4ccccc4[nH]3)c(Cl)nc2c1	-111*
SMILES	aSyn UTR act
O=C(N/N=C/c1ccccc1O)C1CC(=O)N(c2ccc(Cl)cc2)C1 (configuration not stated)	83
COc1ccc(-c2csc(N=C(N)N)n2)cc1	-141*
CSC1CCCCC1(O)CSc1nc2c(cc1C#N)CCCC2 (configuration not stated)	56
Cc1c(Br)c(O)c(Br)c(O)c1/C=N/n1c(-c2ccccc2)n[nH]c1=S	62
Cc1c(Cl)cccc1Nc1nc(N)nc(CSc2ncccn2)n1	-77*
CCn1cc(/C=C/C(=O)Nc2ccc(C)cc2Br)cn1	-82*
O=C(O)COn1c(-c2ccccc2)nc2ccc([N+](=O)[O-])cc21	-165*
Clc1ccc(Cn2ccc(C3CC3)n2)cc1	-95*
COc1ccc(S(=O)(=O)Oc2ccc3ccccc3c2)cc1	-93*
COc1ccc(OCc2cnc(Cl)s2)cc1	-82*
CCc1ccc(NC(=O)c2n[nH]c(=O)c3ccccc23)cc1	-84*
COc1cc(C(=O)N/N=C/c2ccsc2C)cc(OC)c1OC	92
COc1cccc(CNc2cccc3cccnc23)c1O	-88*
CN(C)/C=N/C(=S)Nc1ccc(Cl)cc1Cl	-107*
Cc1cccc(NC(=O)Cc2noc3ccccc23)c1	-82*
Cc1ccc(C(=O)Nc2sc3c(c2C#N)CCCCC3)cc1C	-191*
COc1cc2c(C#N)c(N3CCc4ccccc4C3)nc(N)c2c(N)n1	-88*
CCNC(=O)C(=O)Nc1ccc(OC)c(Cl)c1	-83*
Cc1ccc2oc(=O)n(CCCOc3ccccc3)c2c1	-69*
O=C(NC1=NCCS1)c1sc2ccccc2c1Cl	-166*
O=C1OCCC1Sc1nnc(-c2ccc(Cl)cc2Cl)o1 (configuration not stated)	90
CNc1oc(/C=C/c2cccc(OC)c2)nc1C#N	-180*
CSc1ccc(CNc2ccccn2)cc1	-100*
Cc1ccc(S(=O)(=O)c2nc(S(C)(=O)=O)sc2N2CCOCC2)cc1	-72*
CCc1ccc(C(O)(CC(C)C)C(CN2CCOCC2)c2ccccc2)cc1 (configuration not stated)	57
SMILES	aSyn UTR act
Cc1ccc2nc(N/N=C/c3ccco3)cc(C)c2c1	-186*
Cc1ccc(NC(=O)c2cccnc2)c([N+](=O)[O-])c1	-63*
Cc1cc(NC(=S)Nc2ccc(C)c(Cl)c2)n[nH]1	-110*
CCN1CCN(Cc2ccc(NC(=O)c3ccc(C)c(NC(=O)c4c[nH]c5cc(C(F)(F)F)ccc5c4=O)c3)cc2C(F)(F)F)CC1	113
Cc1ccc(-c2nc(C#N)c(NCc3cccc4c3OCO4)o2)cc1	-66*
CC1=C(CC(=O)c2ccc(Cl)cc2)C(=O)c2ccccc2C1=O	-70*
CC(C)OC(=O)/C(C#N)=C/c1c[nH]c2ccccc12	-80*
